The target in one assay is CADM4. As to the kind of experiment: pooled miR-30 sensor sort-seq; sequence = guide strand. Conditions: shRNA.
TTATTGGACGCCTCGCAAGTGT had a sensor-assay potency score (higher = more potent) of -0.6. Still for that read-out and setting: under ACATATGATCAGAAACACCAGC stands -1.09; under TTTCAGCTCCTTGCGGTCCCGG, -0.888; under TTGAAGAAGAGGGTCTGCCGGG, 0.128. On to TATGATCAGAAACACCAGCAGC, for which the sensor-assay potency score (higher = more potent) was -1.06.

TTCTGCCGTACCGAGCACCAGA yielded a sensor-assay potency score (higher = more potent) of -1.21. Still for that read-out and setting: under TTCTCTGTCTGTACTTCCTGTC stands -0.0405; under TTTGCTGGTTCCTTGCAGCTGG, 0.149; under TCTGTCTGTACTTCCTGTCCTG, 0.306.

The sequence TGGATGACAACTATGGACCCAT showed a sensor-assay potency score (higher = more potent) of -0.33.

In a further assay the target is CALB1. Described as above. As to conditions: shRNA.
TTGATTGGTAAACTAAATCTGT registered a sensor-assay potency score (higher = more potent) of -0.119.

As to ATTATTAATATCCAGATCCTGT, the sensor-assay potency score (higher = more potent) is -0.387. In turn, TGTAATATTATTAATATCCAGA displayed a sensor-assay potency score (higher = more potent) of -0.351. On the same count and under the same terms, under TTAGGTCTGTATACTCGGCTAA stands -0.144. Sequence TGTCACATCAACTTGAACCGAT yielded a sensor-assay potency score (higher = more potent) of 0.787.

In the case of TATTTTTCCATCATCTCTTTGC, the sensor-assay potency score (higher = more potent) is -0.281. On the same count and under the same terms, the same measure for TAAATCTGTAATGAGACTGTTA: 0.457. TAGGTCTGTATACTCGGCTAAT yielded a sensor-assay potency score (higher = more potent) of -1.02. Still for that read-out and setting: under TTCTCTGACAGTAAGTTTGTTG stands -0.382.

As to TCTTGTTCAACTATATTTGTGA, the sensor-assay potency score (higher = more potent) was determined as 0.29. Same read-out and setting: the same measure for TAAGCATAGACTTTCTTCTTTT: -0.786; for TTTGTGTCATCAACAGTCTTGT: 0.294. Still for that read-out and setting: the same measure for TATTCTTCTCGCACAGATCCTT: 0.132; for TATAAAAGAAAATACAGCCTAC: -0.236.

Regarding TTAGATACAGTGTATCACTAGC, the sensor-assay potency score (higher = more potent) came to 0.553.

TAAGCTTAGAAATATTTTGTGG displayed a sensor-assay potency score (higher = more potent) of -0.267. On the same count and under the same terms, under ATTCTTCTCGCACAGATCCTTC stands -1.06; under TTCGGTACAGCTTCCCTCCATC, -0.593; under TTTAAGAAGAAAATTCTCCTGC, 1.04. TTATTTTTTAGATACAGTGTAT: the sensor-assay potency score (higher = more potent) was -0.499. The same measure, in the same setting: under TTCCCTTGTCACATCAACTTGA stands 0.335; under TTTTGTGTCATCAACAGTCTTG, 0.226; under TATGTATCCATTGCCGTCCTGA, -0.391.

Turning to AAACAGTATAGAAACAAGCTGA, the sensor-assay potency score (higher = more potent) is -0.0132.

A further assay concerns the target CAMK2N1. Described as above. As to conditions: shRNA.
TTTCAGCACGTCATCAATCCTA returned a sensor-assay potency score (higher = more potent) of -0.00921. Still for that read-out and setting: under TTGTTGGTGTCCTGCAGGCGGC stands -1.65; under ATCTTCAATAACAACCCGCTTG, -0.788; under TTCAGCACGTCATCAATCCTAT, -0.353. Still for that read-out and setting: under TCTTCAATAACAACCCGCTTGC stands -0.41.
Note: reference of the scale not given here.
